IL1B secr inh: qHTS for Inhibitors of Inflammasome Signaling: IL-1-beta AlphaLISA Primary Screen; 360,000 tested, 4.7% active; activity change, % at 57.5 µM; THP-1 LPS/ATP IL-1B secretion, AlphaLISA, 16 h; hits give low values; AID 743279, 2014; in the data active = activity change below about -50%; inconclusive = mostly about -30% to -49%
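THP-1 cells pretreated 1 hr with compounds (up to 57.5 uM final), then stimulated with LPS (250 ng/mL final) plus ATP (1.25 mM final); secreted IL-1B measured by AlphaLISA after 16 hr, decreased signal indicating inhibition.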
D3 ag: qHTS of D3 Dopamine Receptor Agonist: qHTS | 410,000 tested, 0.58% active | D(3) dopamine receptor (Homo sapiens), P35462 | max activation, % | D3R DiscoveRx beta-arrestin cells, luminescence, 90 min; in the data active = max activation above about 30%
Target sequence (P35462 whole entry, looked up): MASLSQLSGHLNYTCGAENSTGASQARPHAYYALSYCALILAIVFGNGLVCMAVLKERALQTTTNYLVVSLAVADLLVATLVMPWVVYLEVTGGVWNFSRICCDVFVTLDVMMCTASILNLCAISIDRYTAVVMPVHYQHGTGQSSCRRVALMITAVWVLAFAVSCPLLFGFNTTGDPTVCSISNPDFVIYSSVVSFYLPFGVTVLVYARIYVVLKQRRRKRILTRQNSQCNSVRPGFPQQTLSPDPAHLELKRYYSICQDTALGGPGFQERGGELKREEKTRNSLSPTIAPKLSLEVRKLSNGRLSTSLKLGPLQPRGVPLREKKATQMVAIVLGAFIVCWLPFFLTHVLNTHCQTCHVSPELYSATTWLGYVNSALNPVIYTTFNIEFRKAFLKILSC
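Agonist-mode cell screen: cells plated at 1500/well and incubated overnight at 37 °C, then exposed to library compounds for 90 min at 37 °C. Detection reagent was added for 30–60 min at room temperature, and luminescence was read.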
D3 antag: qHTS of D3 Dopamine Receptor Antagonist: qHTS | 360,000 tested, 2.5% active | max response, negative = inhibition, % | AID 652054, 2013 | D3R cells, DiscoveRx beta-arrestin luminescence, antagonist mode; hits give low values | D(3) dopamine receptor (Homo sapiens), P35462; in the data active = max response below about -50%; inconclusive = no clear call, values can overlap the other calls
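Cells plated overnight at 1500 cells/well, then exposed to library compounds with dopamine controls for 90 minutes at 37 degrees C. DiscoveRx reagent added for 30–60 minutes at room temperature; luminescence read, quantitative HTS format.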
DT40 TDP1 no CPT: qHTS for Inhibitors of human tyrosyl-DNA phosphodiesterase 1 (TDP1): qHTS in cells in absence of CPT; AID 686978, 2013; 420,000 tested, 15% active; Potency, µM (doses to about 46.2 µM), hits mostly inhibitors; DT40 Tdp1-/- hTDP1 cells, no CPT, ATP luminescence, 48 h; note: nearly all actives have a fitted effect of over 55% in size
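Seeded 400 DT40-hTDP1 cells/well (vehicle DMSO, no 20 nM CPT); pinned compounds; ≥48 hr at 37 °C; CellTiter-Glo luminescence as viability measure.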
ClpP mod: qHTS Assay for Activators of ClpP; ATP-dependent Clp protease proteolytic subunit (Bacillus subtilis (strain 168)), P80244; purified B. subtilis ClpP, FRET peptide cleavage, 20 min; Potency, µM (top dose mostly 57.5 µM); 340,000 tested, 1.9% active; AID 651965, 2013; active = well fitted falling curve with a large enough effect; inconclusive = small, poorly fitted or top-dose-only effect; inactive = no such curve, though single readings can be large or run the other way; note: the source files actives as falling curves though it sought activators and does not explain the sign; nearly all actives have a fitted effect of over 65% in size
Target sequence (P80244 whole entry, looked up): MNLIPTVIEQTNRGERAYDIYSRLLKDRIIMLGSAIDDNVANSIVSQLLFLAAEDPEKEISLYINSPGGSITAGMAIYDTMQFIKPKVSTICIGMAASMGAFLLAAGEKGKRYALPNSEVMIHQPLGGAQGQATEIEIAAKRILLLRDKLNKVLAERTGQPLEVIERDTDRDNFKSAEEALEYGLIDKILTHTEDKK
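ClpP 10 microg/mL final, pH 8 Tris/KCl buffer with BSA, glycerol, Tween-20; compound pinned in; FRET-FV substrate; RT 20 min; Ex320/Em430; ΔFRET vs ADEP 5.8 microM, DMSO, no enzyme.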
TDP1 cell CPT: qHTS for Inhibitors of human tyrosyl-DNA phosphodiesterase 1 (TDP1): qHTS in cells in presence of CPT | chicken DT40 Tdp1-/-;hTDP1 cells + 20 nM CPT, ATP luminescence, 48 h | Potency, µM (titrated, usually from 46.2 µM), most hits filed as inhibitors | 420,000 tested, 12% active | AID 686979, 2013; note: nearly all actives have a fitted effect of over 55% in size
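Cell growth measured by CellTiter-Glo luminescence after a minimum 48 h, 37 C compound exposure with 20 nM CPT in Tdp1-knockout DT40 cells stably expressing hTDP1, seeded 400/well; qHTS titration format.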
Each line names hits and unclear results; the compound was inactive in the other large screens; ! = repeats disagree. Rows were chosen to be rich in hits. Some 21% of all compounds tested hit in one or more screens of this group. Unless noted, calls come from the whole dose curve; as a rule, active = well fitted inhibition curve with a large enough effect; inconclusive = small, poorly fitted or top-dose-only effect; inactive = flat fitted curve, though single readings scatter.

Cc1c(C(=O)NCc2ccc3c(c2)OCO3)cnn1-c1ncc2c(n1)-c1ccccc1CC2	none (no result: IL1B secr inh, D3 ag, D3 antag, ClpP mod)
CCCCn1c(-c2ccccc2)nnc1-c1ccccc1	DT40 TDP1 no CPT inconclusive, TDP1 cell CPT inconclusive
COc1ccc(C2=NC(C(F)(F)F)(C(F)(F)F)c3c(n(C)c(=O)n(C)c3=O)N2)cc1	DT40 TDP1 no CPT 18µM, TDP1 cell CPT 15µM
Cc1nc2c(C)cccc2cc1C(=O)N/N=C/c1ccc(C(=O)O)cc1	DT40 TDP1 no CPT inconclusive, TDP1 cell CPT inconclusive (no result: ClpP mod)
Nc1ncnc2c1ncn2C1OC(CO)C2OC21 (centres undefined)	none
CCC(NC(=O)C1CCCC1)c1ccccc1 (centres undefined)	none
CC(OC(=O)Cn1[nH]c(=O)c2ccccc2c1=O)C(=O)Nc1ccc(F)cc1Cl (centres undefined)	none
Nc1ncnc2c1ncn2[C@@H]1O[C@H](CO)C[C@H]1O	DT40 TDP1 no CPT 7.31µM, TDP1 cell CPT 8.2µM
Cc1c(CNC2CCCCC2)c(C(=O)O)c(C)n1Cc1ccccc1F	none (no result: IL1B secr inh, D3 antag)
C[C@@H]1CN([C@H](C)CO)C(=O)CCCn2nncc2CO[C@H]1CN(C)Cc1cccc(C(F)(F)F)c1	TDP1 cell CPT 21µM
CCOC(=O)c1c(C)[nH]c(C)c1S(=O)(=O)N(C)CC(=O)Nc1cccc(Cl)c1C	DT40 TDP1 no CPT inconclusive, TDP1 cell CPT inconclusive (no result: IL1B secr inh, D3 antag)
COc1ccc(C(=O)Oc2coc(CSc3nnc(NC(=O)c4cccs4)s3)cc2=O)cc1	ClpP mod 28µM
COC(=O)c1cn(CCC#N)nc1-c1ccc2ccccc2c1	IL1B secr inh -51
CC(C)CC1NC(=O)N(CC(=O)Nc2cccc(Br)c2)C1=O (centres undefined)	none
O=C(NCc1ccco1)c1cc(-c2ccco2)on1	DT40 TDP1 no CPT inconclusive, TDP1 cell CPT 23µM
O=C(Cc1ccccc1)NCC(=O)OCC(=O)c1ccc(Cl)cc1	IL1B secr inh inconclusive
COc1ccc(Cl)cc1-c1nc(SCC(=O)N(C)C2CCS(=O)(=O)C2)n[nH]1 (centres undefined)	none (no result: ClpP mod)
CCOc1ccccc1Nc1cc(C)nc2ccccc12	DT40 TDP1 no CPT inconclusive, TDP1 cell CPT 18µM
Cc1ccc(S(=O)(=O)N2CCN(c3nc(-c4cncs4)nc4ccccc34)CC2)cc1	DT40 TDP1 no CPT 7.1µM, TDP1 cell CPT 10µM (no result: IL1B secr inh, D3 ag, D3 antag)
CC(=O)N1N=C2c3ccccc3CCC2C1c1cccs1 (centres undefined)	DT40 TDP1 no CPT inconclusive, TDP1 cell CPT inconclusive
CC(=O)C1=C(O)C(=O)N(C)C1c1ccccc1[N+](=O)[O-] (centres undefined)	D3 antag inconclusive (no result: ClpP mod)
COc1ccccc1NS(=O)(=O)NC(=O)c1cn(C)c2ccccc12	none
COc1ccc(NC(=O)CCc2nnc3n(C)c(=O)c4sccc4n23)cc1Cl	none (no result: IL1B secr inh, D3 antag)
O=C(NC(=S)Nc1ccccc1O)c1ccccc1Cl	D3 antag inconclusive (no result: ClpP mod)
CC(=O)c1ccc(N2CCN(c3ccnc4cc(Cl)ccc34)CC2)cc1	DT40 TDP1 no CPT 3.7µM, TDP1 cell CPT inconclusive (no result: ClpP mod)
COCCCN(Cc1cc(OC)c(OC)c(OC)c1)C(=S)Nc1cccc(SC)c1	DT40 TDP1 no CPT 8.2µM, TDP1 cell CPT 16µM
Cc1cc(NC(=O)C(C)Sc2nc(-c3ccccc3)cc(=O)[nH]2)no1 (centres undefined)	none (no result: ClpP mod)
CC(Nc1nc(N2CCNCC2)nc2ccccc12)c1ccccc1 (centres undefined)	IL1B secr inh -104, DT40 TDP1 no CPT 5.2µM, TDP1 cell CPT 4.1µM (no result: ClpP mod)
O=C(CSc1nnc(-c2ccccc2)c(-c2ccccc2)n1)NCc1ccco1	DT40 TDP1 no CPT 23µM, TDP1 cell CPT inconclusive
O=C(CS(=O)CC(=O)Nc1ccc(Cl)cc1)NCC1OCCc2ccccc21 (centres undefined)	ClpP mod 11.2µM
COc1ccc(CCNC(=O)c2ccc(-n3c(C)cc4c3CCC(C)C4)cc2)cc1OC (centres undefined)	DT40 TDP1 no CPT 20.6µM, TDP1 cell CPT inconclusive (no result: IL1B secr inh, D3 antag)
CCOC(=O)N1CCN(C(=O)c2cc(-c3ccc(OCC)cc3)nc3ccccc23)CC1	DT40 TDP1 no CPT 3.66µM, ClpP mod 28.2µM, TDP1 cell CPT 4.61µM
CCN1/C(=C/C=C/c2oc3ccc4ccccc4c3[n+]2CC)Oc2ccc3ccccc3c21	DT40 TDP1 no CPT 0.18µM, TDP1 cell CPT 0.65µM (no result: ClpP mod)
OC(COc1ccc2c(c1)CCC2)CN1CCN(c2ccccc2F)CC1 (centres undefined)	IL1B secr inh -53, D3 ag 32, D3 antag inconclusive
CCN1CCN(c2ccc(NC(=O)c3cccc(N4CCCC4=O)c3)cc2)CC1	none (no result: ClpP mod)
COc1ccc(C(O)Cn2ccsc2=NC(C)=O)cc1 (centres undefined)	DT40 TDP1 no CPT inconclusive, TDP1 cell CPT 23.1µM (no result: ClpP mod)
Cc1ccc2nc(CN3CCN(C(=O)Nc4cccc(C)c4C)CC3)oc2c1	TDP1 cell CPT inconclusive (no result: IL1B secr inh, D3 antag)
CCOC(=O)/C(C#N)=C/c1c(Oc2cccc(C)c2)nc2c(C)cccn2c1=O	TDP1 cell CPT inconclusive
C=CC(n1cncn1)C(O)(c1ccccc1)c1ccccc1 (centres undefined)	none
COCC(C)Nc1ncnc2c1cnn2-c1ccc(Cl)cc1 (centres undefined)	IL1B secr inh -57, DT40 TDP1 no CPT inconclusive, ClpP mod 28µM, TDP1 cell CPT inconclusive

Bioassay records deposited in PubChem by National Center for Advancing Translational Sciences (NCATS).
